The term AC50 denotes the concentration giving half of the maximal activity seen.

Where “and” joins values, the source holds several entries; their conditions need not be identical. Equal values may be shown once. Some compounds were tested as several samples or in several runs, with calls that do not always agree. Calls of active or inactive are those of the source. How the source made its calls: active means hit-call score of the fitted dose curve at least 0.9, where 1 is the maximum; inactive means score below 0.9.

The nature of one assay: ATG_E_Box_CIS: Attagene CIS-FACTORIAL HepG2 Assay for human Enhancer Box (E-box) (AID 2282936). The note with it: HepG2 E-box cis-reporter transcription, actives raise or lower the signal. The procedure, abridged:
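HepG2 cells transiently transfected with multiplexed cis-element reporter units sensing endogenous transcription factor activity; 24 h compound exposure. Reporter mRNA measured by RT-PCR, 6-FAM primer extension, HpaI digestion and capillary electrophoresis; bidirectional fit versus DMSO.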
As for `COc1cc(-c2ccc(N)c(OC)c2)ccc1N`, the half-maximal activity concentration (AC50) was 43.2 µM (active) and the result was inactive.
As for `CC(=O)C(Cl)C(=O)N(C)C` (stereo not drawn), the outcome was inactive.
Same read-out and setting: under `O=C(Cl)c1ccc(Cl)cc1` stands “inactive”.
For the compound `CC(C)(C)CC(C)(C)c1ccc(O)cc1`, the concentration at half-maximal activity (AC50) is 8.06 µM (active) and the result was inactive.
Turning to `C=CC(=O)N(C)C`, the outcome was inactive.
Same read-out and setting: under `CCOP(=O)(CN(CCO)CCO)OCC` stands “inactive”.
With `C(=NC1CCCCC1)=NC1CCCCC1`, the AC50 is 33.4 µM (active).
On to `ClC1=C(Cl)[C@]2(Cl)[C@H]3[C@H]([C@H]4C=C[C@H]3C4)[C@@]1(Cl)C2(Cl)Cl`, for which the outcome was inactive.
The same measure, in the same setting: under `CC(C)c1ccc(CO)cc1` stands “inactive”; under `CCC1(c2ccc(N)cc2)CCC(=O)NC1=O` (stereo not drawn), “inactive”; under `COc1ccccc1OC`, “inactive”.
For the compound `Clc1nc(Cl)nc(Cl)n1`, the result was inactive.
On the same count and under the same terms, under `CC(C)C1CCC(Cc2ccc(Cl)cc2)C1(O)Cn1cncn1` (stereo not drawn) stands “inactive”; under `Cc1ccc2ccccc2c1C`, “inactive”; under `C[C@]12CC[C@H](O)CC1=CC[C@@H]1[C@@H]2CC[C@]2(C)C(=O)CC[C@@H]12`, “inactive”.
On the same count and under the same terms, under `ClCc1cccnc1` stands “inactive”.
Take `C[C@]12CCC(=O)C[C@@H]1CC[C@@H]1[C@@H]2CC[C@]2(C)[C@@H](O)CC[C@@H]12`: the concentration at half-maximal activity (AC50) is 24 µM (active) and 23.2 µM (active) and 13.8 µM (active); the result was inactive.
With `Oc1cccc2cccnc12`, the concentration at half-maximal activity (AC50) was 69.2 µM (active) and the outcome was inactive.
As for `Cc1cc(Cl)ccc1O[C@H](C)C(=O)O`, the result was inactive.
The same measure, in the same setting: under `COc1ccc(C=O)cc1` stands “inactive”; under `CNC(=O)O/N=C/C(C)(C)S(C)=O` (stereo not drawn), “inactive”; under `COP(=S)(OC)Oc1ccc(S(=O)(=O)N(C)C)cc1`, “inactive”.
The same measure, in the same setting: under `OCc1ccco1` stands “inactive”; under `O=[N+]([O-])c1c(Cl)c(Cl)cc(Cl)c1Cl`, “inactive”; under `Cc1ccc(N)cc1Cl`, “inactive”.
Same read-out and setting: under `NC(=O)O` stands “inactive”.
In the case of `O=C(O)C(F)(F)C(F)(F)C(F)(F)C(F)(F)C(F)(F)C(F)(F)C(F)(F)C(F)(F)C(F)(F)C(F)(F)F`, the AC50 was 54.5 µM (active) and the result was inactive.
On to `O=C(Nc1ccc2[nH]ccc2c1)c1cc2cc(F)ccc2n1Cc1cccc(F)c1`, for which the AC50 is 19.2 µM (active).
Turning to `[O-][Cl+2]([O-])O`, the result was inactive.
The same measure, in the same setting: under `Nc1ccc(-c2ccc(N)c(Cl)c2)cc1Cl` stands “inactive”; under `CCC(=O)c1ccccc1`, “inactive”; under `CCOP(=S)(OCC)SCCS(=O)(=O)CC`, “inactive”.
On to `Cl/C=C\C[N+]12CN3CN(CN(C3)C1)C2`, for which the half-maximal activity concentration (AC50) was 76.9 µM (active).
For `O=C1C2(Cl)C3(Cl)C4(Cl)C(Cl)(Cl)C5(Cl)C3(Cl)C1(Cl)C5(Cl)C24Cl` (stereo not drawn), the AC50 is 5.67 µM (active) and 5.25 µM (active); the result was inactive.
As for `CCOP(OCC)OCC`, the result was inactive.
Same read-out and setting: under `Clc1ccc(C2(Cn3cncn3)CC(Br)CO2)c(Cl)c1` (stereo not drawn) stands “inactive”; under `CCCCP(CCCC)CCCC`, “inactive”; under `Nc1ccc(N=Nc2ccc(-c3ccc(N=Nc4c(S(=O)(=O)O)cc5cc(S(=O)(=O)O)c(N=Nc6ccccc6)c(O)c5c4N)cc3)cc2)c(N)c1`, “inactive”.

A short description of a further assay: ATG_M_61_CIS: Attagene CIS-FACTORIAL HepG2 Assay for M61 Transcription Factor (Internal Marker) (AID 2282937). As to conditions: HepG2 Attagene CIS-FACTORIAL M61 internal marker reporter; actives raise or lower the signal. The procedure, abridged:
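Background-control endpoint: HepG2 cells with cis-regulated reporter constructs, 24 h exposure, reporter mRNA detected via fluorescent primer extension and capillary electrophoresis; values from bidirectional fitting with DMSO baseline.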
On to `COc1cc(-c2ccc(N)c(OC)c2)ccc1N`, for which the result was inactive.
On to `CC(=O)C(Cl)C(=O)N(C)C` (stereo not drawn), for which the call was inactive.
Consider `O=C(Cl)c1ccc(Cl)cc1`, for which the result was inactive.
Still for that read-out and setting: under `CC(C)(C)CC(C)(C)c1ccc(O)cc1` stands “inactive”; under `C=CC(=O)N(C)C`, “inactive”.
Same read-out and setting: under `CCOP(=O)(CN(CCO)CCO)OCC` stands “inactive”; under `C(=NC1CCCCC1)=NC1CCCCC1`, “inactive”.
The same measure, in the same setting: under `ClC1=C(Cl)[C@]2(Cl)[C@H]3[C@H]([C@H]4C=C[C@H]3C4)[C@@]1(Cl)C2(Cl)Cl` stands “inactive”; under `CC(C)c1ccc(CO)cc1`, “inactive”.
As to `CCC1(c2ccc(N)cc2)CCC(=O)NC1=O` (stereo not drawn), the outcome was inactive.
Consider `COc1ccccc1OC`, for which the compound was classed as inactive.
For the compound `Clc1nc(Cl)nc(Cl)n1`, the outcome was inactive.
As for `CC(C)C1CCC(Cc2ccc(Cl)cc2)C1(O)Cn1cncn1` (stereo not drawn), the compound was classed as inactive.
Same read-out and setting: under `Cc1ccc2ccccc2c1C` stands “inactive”; under `C[C@]12CC[C@H](O)CC1=CC[C@@H]1[C@@H]2CC[C@]2(C)C(=O)CC[C@@H]12`, “inactive”.
Take `ClCc1cccnc1`: the compound was classed as inactive.
The same measure, in the same setting: under `C[C@]12CCC(=O)C[C@@H]1CC[C@@H]1[C@@H]2CC[C@]2(C)[C@@H](O)CC[C@@H]12` stands “inactive”.
The same measure, in the same setting: under `Oc1cccc2cccnc12` stands “inactive”.
Still for that read-out and setting: under `Cc1cc(Cl)ccc1O[C@H](C)C(=O)O` stands “inactive”.
For the compound `COc1ccc(C=O)cc1`, the compound was classed as inactive.
Same read-out and setting: under `CNC(=O)O/N=C/C(C)(C)S(C)=O` (stereo not drawn) stands “inactive”; under `COP(=S)(OC)Oc1ccc(S(=O)(=O)N(C)C)cc1`, “inactive”; under `OCc1ccco1`, “inactive”.
For the compound `O=[N+]([O-])c1c(Cl)c(Cl)cc(Cl)c1Cl`, the outcome was inactive.
Same read-out and setting: under `Cc1ccc(N)cc1Cl` stands “inactive”; under `NC(=O)O`, “inactive”.
Turning to `O=C(O)C(F)(F)C(F)(F)C(F)(F)C(F)(F)C(F)(F)C(F)(F)C(F)(F)C(F)(F)C(F)(F)C(F)(F)F`, the concentration at half-maximal activity (AC50) was 76.2 µM (active) and the outcome was inactive.
With `O=C(Nc1ccc2[nH]ccc2c1)c1cc2cc(F)ccc2n1Cc1cccc(F)c1`, the compound was classed as inactive.
As for `[O-][Cl+2]([O-])O`, the compound was classed as inactive.
As for `Nc1ccc(-c2ccc(N)c(Cl)c2)cc1Cl`, the result was inactive.
Same read-out and setting: under `CCC(=O)c1ccccc1` stands “inactive”; under `CCOP(=S)(OCC)SCCS(=O)(=O)CC`, “inactive”.
Same read-out and setting: under `Cl/C=C\C[N+]12CN3CN(CN(C3)C1)C2` stands “inactive”; under `O=C1C2(Cl)C3(Cl)C4(Cl)C(Cl)(Cl)C5(Cl)C3(Cl)C1(Cl)C5(Cl)C24Cl` (stereo not drawn), “inactive”.
On the same count and under the same terms, under `CCOP(OCC)OCC` stands “inactive”; under `Clc1ccc(C2(Cn3cncn3)CC(Br)CO2)c(Cl)c1` (stereo not drawn), “inactive”; under `CCCCP(CCCC)CCCC`, “inactive”.
As to `Nc1ccc(N=Nc2ccc(-c3ccc(N=Nc4c(S(=O)(=O)O)cc5cc(S(=O)(=O)O)c(N=Nc6ccccc6)c(O)c5c4N)cc3)cc2)c(N)c1`, the result was inactive.
